# PubChem BioAssay AID1851 (National Center for Advancing Translational Sciences (NCATS), 2009)
# Among all 16,000 compounds or so, about 5,800 (36%) were called active. Roughly 23% stayed inconclusive and do not appear here. The list shows a part of the results. A number with no mark means an inactive call. Calls come from the whole dose curve; as a rule, active = well fitted curve in the direction sought with a large enough effect; inconclusive = small, poorly fitted or top-dose-only effect, or effect the other way; inactive = no such curve, though single readings can be large or run the other way.
# Molecular target: Cytochrome P450 2C19 (Homo sapiens) (UniProt P33261)
# Sequence (P33261 whole entry, looked up): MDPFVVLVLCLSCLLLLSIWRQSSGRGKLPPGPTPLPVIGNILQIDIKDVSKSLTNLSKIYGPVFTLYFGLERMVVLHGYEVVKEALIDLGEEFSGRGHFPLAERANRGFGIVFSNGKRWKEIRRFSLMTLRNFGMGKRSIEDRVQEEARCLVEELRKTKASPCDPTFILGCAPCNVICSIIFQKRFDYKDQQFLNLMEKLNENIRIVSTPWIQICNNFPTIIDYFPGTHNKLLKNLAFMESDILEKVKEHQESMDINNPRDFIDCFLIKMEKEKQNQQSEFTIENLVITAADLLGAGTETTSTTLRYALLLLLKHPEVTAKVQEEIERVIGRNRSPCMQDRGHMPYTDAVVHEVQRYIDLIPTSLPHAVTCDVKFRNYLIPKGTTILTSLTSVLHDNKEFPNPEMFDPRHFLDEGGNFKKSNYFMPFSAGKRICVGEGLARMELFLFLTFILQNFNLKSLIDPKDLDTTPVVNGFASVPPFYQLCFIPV
# Assay: Cytochrome panel assay with activity outcomes
# Details: recombinant CYP, pro-luciferin dealkylation, luminescence, p450-cyp2c19; series mostly up to 57.1 µM; activity, negative = inhibition: at the top concentration
# % is set by controls: 0 for no effect and ±100 for the full control effect.
SMILES,AC50,"activity, negative = inhibition"
Cc1noc(C)c1-c1cc(N2CCN(C)CC2)ncn1,–,-18%
c1csc(CNc2cc(-c3ccoc3)ncn2)c1,10 µM (active),–
Cc1nn(CC(=O)NCc2ccccc2Cl)c(C)c1[N+](=O)[O-],15.8 µM (active),–
Cc1c(Br)c([N+](=O)[O-])nn1C(C)C(=O)Nc1nccs1 (configuration not stated),10 µM (active),–
CN(C)c1ccc(-c2nccc(NCc3ccccc3)n2)cc1,25.1 µM (active),–
COc1ccc(/C=C(\C#N)C(N)=O)c(OC)c1,–,6.18% [at 11.4 µM]
CCC[C@@H]1C[C@@]1(CCC)C(NC(=O)c1ccco1)c1ccc(Cl)cc1 (some centres not stated),3.16 µM (active),–
CCN(CC)S(=O)(=O)c1cccc2c(N(C)C)cccc12,3.98 µM (active),–
CC(C)=NO[C@@H](C)CN1CCCCc2nc(C)c(C)cc21,–,-14.1% [at 11.4 µM]
Cc1nc2cnc(N3CCNCC3)nc2n(Cc2cccs2)c1=O,–,-13.3%
CO[C@H]1C[C@@H]2C[C@H](O)C[C@@H](CC(=O)O[C@@H](/C=C\CC(C)C)C[C@@H]3CC[C@H](C)[C@@H](C1)O3)O2,–,2.79% [at 11.4 µM]
COC(=O)N1CCC[C@@]2(CCN(c3ccncc3)C2)C1,–,15.9%
COc1ccc(CNc2ccnc(-c3cccnc3)n2)c(OC)c1,2 µM (active),–
Cc1ccc(CCNC(=O)C2CC(c3ccccc3[N+](=O)[O-])=NO2)cc1 (configuration not stated),11.2 µM (active),–
CN1CCC2(CC1)C1CN(C)CC=C1C(C#N)=C(N)C2(C#N)C#N (configuration not stated),–,-23.1%
N#CCCn1c(=O)c(-c2ccccc2)nc2cnc(Oc3cccc(Cl)c3)nc21,–,-37.6%
O=C(CSc1nnc(SCc2cccc3ccccc23)s1)c1ccc2c(c1)OCO2,2.51 µM (active),–
Nc1ccc(C(=O)C[C@H](N)C(=O)O)cc1O,–,-13.9% [at 11.4 µM]
COc1ccc2oc(-c3ccc(C)c(NC(=O)CSc4ccc(Cl)cc4)c3)nc2c1,0.562 µM (active),–
CS/C(N)=N/N=C/c1ccc([N+](=O)[O-])cc1,14.1 µM (active),–
CCn1c(CCNC(=O)c2ccccc2Cl)n[nH]c1=S,–,-10.1%
CCn1nc(C)c(NC(=O)/C=C/c2cnn(C)c2C)c1C,–,0.913%
CC1=CC(=O)C=CC1(C)C(Cl)(Cl)Cl (configuration not stated),25.1 µM (active),–
COc1cccc(-c2cc(C(F)(F)F)nc(N3CCN(c4ccccc4)CC3)n2)c1,8.91 µM (active),–

SMILES,AC50,"activity, negative = inhibition"
NC(=O)Nc1n[nH]c(-c2ccccc2)n1,–,13.8% [at 11.4 µM]
Cc1ccc(-c2ccc(/C=N/NC(=S)Nc3ccccc3)o2)cc1[N+](=O)[O-],7.94 µM (active),–
COc1ccc(CNc2ncnc3ccc(-c4ccc(N(C)C)cc4)cc23)c(OC)c1,3.98 µM (active),–
CCN(CC)C(=O)CSc1nc2ccc(NC(=O)CSc3nnc(COc4ccccc4C)n3C)cc2s1,2.82 µM (active),–
CCN1C(=O)[C@H]2[C@H]3[C@H](O)[C@H](O)C/C(=N/O[C@@H](C)c4cc(-c5c(C)cc(C)cc5C)no4)[C@@H]3CC[C@@H]2C1=O,–,-26.1% [at 11.4 µM]
CCOC(=O)c1cnc2cc(-c3ccc(C(C)(C)C)cc3)nn2c1N,0.562 µM (active),–
Cc1nn2c(NCC(C)C)c3c(nc2c1-c1ccccc1)CCC3,–,-28%
COc1ccc(N(C)C(=O)c2ccc3nc(-c4ccccc4)c(-c4ccccc4)nc3c2)cc1,8.91 µM (active),–
C[N+]1(CCC[N+]2(C)C[C@H]3[C@H](C2)[C@H]2C=C[C@@H]3CC2)CCOCC1 (some centres not stated),–,-6.43% [at 11.4 µM]
COc1ccc(-n2nc3cc(C)c(NC(=S)NC(=O)c4ccccc4C)cc3n2)cc1,–,-29.5%
CCC1OC23CCCCC2C(C#N)(C(=N)O3)C1(C#N)C#N (configuration not stated),17.8 µM (active),–
Cc1ccccc1S(=O)(=O)Oc1ccccc1C(=O)Oc1ccccc1,1.78 µM (active),–
O=C(CCCCCN1C(=O)c2ccccc2C1=O)NCc1ccccn1,–,-12.2%
CCc1cc2c(nc1CC)CCN(CC/C(C)=N/OC[C@@H](O)COCc1ccco1)C2,–,-17.2% [at 11.4 µM]
Nc1ccc(N=Nc2c(S(=O)(=O)O)cc3ccccc3c2S(=O)(=O)O)cc1,–,1.46% [at 11.4 µM]
COc1cc(C)cc2c(-c3c(O)cc(O)c4c3C[C@H](C)N[C@@H]4C)cc(-c3cc(-c4c(O)cc(O)c5c4C[C@H](C)N[C@@H]5C)c4cc(C)cc(OC)c4c3O)c(O)c12,–,-31.6% [at 11.4 µM]
O=C1CC(c2ccc3c(c2)OCO3)Sc2nc3ccccc3n21 (configuration not stated),2 µM (active),–
Cn1cccc1C(=O)N1CCC[C@@]2(CCN(c3ccccc3)C2)C1,5.01 µM (active),–
O=C(CN1CCN(c2ccc(Cl)cc2)CC1)Nc1ccc(F)c(F)c1,7.94 µM (active),–
O=C(NCc1ccccc1)c1ccc(Cl)cc1[N+](=O)[O-],11.2 µM (active),–
COc1ccc2[nH]cc(CCNc3nc(-c4ccccc4OC)nc4ccccc34)c2c1,5.01 µM (active),–
CN1C(=O)/C(=N\OC(=O)c2cccc3ccccc23)c2ccccc21,8.91 µM (active),–
O=C(CCN1CCCCC1)c1csc2ccccc12,–,-22.7% [at 11.4 µM]
